From the supplement of paper PMC10849652
The full data set covers some 8,800 targets. This sample favours those with a hit. About 0.5% of all pairs of compound and target were hits. A number with no mark means an inactive call.

Sequence of UniProt Q13416 (Q13416 whole entry, looked up): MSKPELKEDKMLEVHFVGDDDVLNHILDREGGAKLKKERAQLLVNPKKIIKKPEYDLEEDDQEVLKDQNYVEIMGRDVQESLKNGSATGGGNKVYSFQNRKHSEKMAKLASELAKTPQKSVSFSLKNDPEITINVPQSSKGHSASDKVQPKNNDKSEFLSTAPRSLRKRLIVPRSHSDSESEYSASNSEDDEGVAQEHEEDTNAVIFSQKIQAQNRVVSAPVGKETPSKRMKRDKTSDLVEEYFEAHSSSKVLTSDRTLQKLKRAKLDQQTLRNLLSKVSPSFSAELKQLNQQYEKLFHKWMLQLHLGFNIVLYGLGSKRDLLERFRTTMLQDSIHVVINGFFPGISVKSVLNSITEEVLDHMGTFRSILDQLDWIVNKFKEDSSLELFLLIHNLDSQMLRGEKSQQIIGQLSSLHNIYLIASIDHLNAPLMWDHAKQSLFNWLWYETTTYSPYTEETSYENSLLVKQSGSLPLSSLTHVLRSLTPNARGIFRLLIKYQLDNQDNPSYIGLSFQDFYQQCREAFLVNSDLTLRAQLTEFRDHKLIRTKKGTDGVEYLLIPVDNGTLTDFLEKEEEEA
Sequence of UniProt Q147X3 (Q147X3 whole entry, looked up): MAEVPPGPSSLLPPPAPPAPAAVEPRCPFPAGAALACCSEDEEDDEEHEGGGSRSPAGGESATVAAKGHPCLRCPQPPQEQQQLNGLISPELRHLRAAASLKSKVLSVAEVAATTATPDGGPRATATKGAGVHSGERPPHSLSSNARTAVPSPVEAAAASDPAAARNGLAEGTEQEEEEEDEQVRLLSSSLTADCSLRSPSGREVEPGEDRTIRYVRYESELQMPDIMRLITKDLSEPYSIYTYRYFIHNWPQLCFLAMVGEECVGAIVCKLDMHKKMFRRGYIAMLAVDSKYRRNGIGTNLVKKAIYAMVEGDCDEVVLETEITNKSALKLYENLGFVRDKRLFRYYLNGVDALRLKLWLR
Sequence of UniProt P49757 (P49757 whole entry, looked up): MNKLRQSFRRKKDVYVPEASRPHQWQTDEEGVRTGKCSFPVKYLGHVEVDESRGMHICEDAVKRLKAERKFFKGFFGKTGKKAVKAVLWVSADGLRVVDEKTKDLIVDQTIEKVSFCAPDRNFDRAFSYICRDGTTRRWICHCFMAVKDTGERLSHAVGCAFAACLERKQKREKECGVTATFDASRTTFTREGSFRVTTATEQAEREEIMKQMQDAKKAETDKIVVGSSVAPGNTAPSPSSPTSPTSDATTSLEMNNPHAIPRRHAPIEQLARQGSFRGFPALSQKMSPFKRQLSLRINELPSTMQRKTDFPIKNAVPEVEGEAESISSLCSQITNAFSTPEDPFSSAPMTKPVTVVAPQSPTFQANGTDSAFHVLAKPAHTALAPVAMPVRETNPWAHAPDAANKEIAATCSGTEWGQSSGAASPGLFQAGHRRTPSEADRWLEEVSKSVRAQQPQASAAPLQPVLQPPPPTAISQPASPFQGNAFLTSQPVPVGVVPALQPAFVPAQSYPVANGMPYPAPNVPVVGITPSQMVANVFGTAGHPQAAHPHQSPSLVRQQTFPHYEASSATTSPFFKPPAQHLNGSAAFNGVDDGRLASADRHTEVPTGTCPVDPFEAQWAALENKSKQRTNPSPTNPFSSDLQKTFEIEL
Sequence of UniProt Q9Y314 (Q9Y314 whole entry, looked up): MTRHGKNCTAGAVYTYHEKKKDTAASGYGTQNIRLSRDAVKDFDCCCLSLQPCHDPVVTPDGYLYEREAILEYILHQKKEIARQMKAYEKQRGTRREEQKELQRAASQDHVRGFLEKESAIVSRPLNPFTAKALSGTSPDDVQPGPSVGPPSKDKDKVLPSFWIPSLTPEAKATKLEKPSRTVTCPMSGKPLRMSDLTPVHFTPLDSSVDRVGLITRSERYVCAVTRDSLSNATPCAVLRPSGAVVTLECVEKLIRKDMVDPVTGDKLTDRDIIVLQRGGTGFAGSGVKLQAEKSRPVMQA
Sequence of UniProt Q9Y530 (Q9Y530 whole entry, looked up): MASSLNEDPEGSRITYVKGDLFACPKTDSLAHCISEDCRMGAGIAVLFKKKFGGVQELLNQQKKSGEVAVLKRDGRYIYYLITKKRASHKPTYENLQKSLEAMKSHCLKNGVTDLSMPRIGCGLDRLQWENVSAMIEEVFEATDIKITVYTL
Sequence of UniProt Q6GQQ9 (Q6GQQ9 whole entry, looked up): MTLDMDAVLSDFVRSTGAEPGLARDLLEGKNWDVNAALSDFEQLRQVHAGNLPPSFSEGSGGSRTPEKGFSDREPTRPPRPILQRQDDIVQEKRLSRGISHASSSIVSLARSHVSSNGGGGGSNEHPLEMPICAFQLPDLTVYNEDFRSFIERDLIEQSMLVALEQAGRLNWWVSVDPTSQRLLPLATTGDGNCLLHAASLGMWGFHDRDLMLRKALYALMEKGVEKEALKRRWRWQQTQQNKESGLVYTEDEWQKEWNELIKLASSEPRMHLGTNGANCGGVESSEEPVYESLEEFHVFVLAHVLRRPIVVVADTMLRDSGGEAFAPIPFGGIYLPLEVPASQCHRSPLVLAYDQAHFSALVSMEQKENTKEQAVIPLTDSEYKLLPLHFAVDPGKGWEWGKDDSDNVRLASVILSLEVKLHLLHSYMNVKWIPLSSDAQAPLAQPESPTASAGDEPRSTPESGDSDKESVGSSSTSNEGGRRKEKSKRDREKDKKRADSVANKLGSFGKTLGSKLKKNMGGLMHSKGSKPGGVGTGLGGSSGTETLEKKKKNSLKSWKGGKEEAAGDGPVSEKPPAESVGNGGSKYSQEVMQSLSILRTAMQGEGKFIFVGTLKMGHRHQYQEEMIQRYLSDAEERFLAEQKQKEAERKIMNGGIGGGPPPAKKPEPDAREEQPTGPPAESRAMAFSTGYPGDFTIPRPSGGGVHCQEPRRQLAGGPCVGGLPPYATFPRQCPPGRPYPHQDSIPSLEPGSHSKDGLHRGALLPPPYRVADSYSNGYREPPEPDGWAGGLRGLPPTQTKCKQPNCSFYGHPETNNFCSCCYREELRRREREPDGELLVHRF
Sequence of UniProt P52179 (P52179 whole entry, looked up): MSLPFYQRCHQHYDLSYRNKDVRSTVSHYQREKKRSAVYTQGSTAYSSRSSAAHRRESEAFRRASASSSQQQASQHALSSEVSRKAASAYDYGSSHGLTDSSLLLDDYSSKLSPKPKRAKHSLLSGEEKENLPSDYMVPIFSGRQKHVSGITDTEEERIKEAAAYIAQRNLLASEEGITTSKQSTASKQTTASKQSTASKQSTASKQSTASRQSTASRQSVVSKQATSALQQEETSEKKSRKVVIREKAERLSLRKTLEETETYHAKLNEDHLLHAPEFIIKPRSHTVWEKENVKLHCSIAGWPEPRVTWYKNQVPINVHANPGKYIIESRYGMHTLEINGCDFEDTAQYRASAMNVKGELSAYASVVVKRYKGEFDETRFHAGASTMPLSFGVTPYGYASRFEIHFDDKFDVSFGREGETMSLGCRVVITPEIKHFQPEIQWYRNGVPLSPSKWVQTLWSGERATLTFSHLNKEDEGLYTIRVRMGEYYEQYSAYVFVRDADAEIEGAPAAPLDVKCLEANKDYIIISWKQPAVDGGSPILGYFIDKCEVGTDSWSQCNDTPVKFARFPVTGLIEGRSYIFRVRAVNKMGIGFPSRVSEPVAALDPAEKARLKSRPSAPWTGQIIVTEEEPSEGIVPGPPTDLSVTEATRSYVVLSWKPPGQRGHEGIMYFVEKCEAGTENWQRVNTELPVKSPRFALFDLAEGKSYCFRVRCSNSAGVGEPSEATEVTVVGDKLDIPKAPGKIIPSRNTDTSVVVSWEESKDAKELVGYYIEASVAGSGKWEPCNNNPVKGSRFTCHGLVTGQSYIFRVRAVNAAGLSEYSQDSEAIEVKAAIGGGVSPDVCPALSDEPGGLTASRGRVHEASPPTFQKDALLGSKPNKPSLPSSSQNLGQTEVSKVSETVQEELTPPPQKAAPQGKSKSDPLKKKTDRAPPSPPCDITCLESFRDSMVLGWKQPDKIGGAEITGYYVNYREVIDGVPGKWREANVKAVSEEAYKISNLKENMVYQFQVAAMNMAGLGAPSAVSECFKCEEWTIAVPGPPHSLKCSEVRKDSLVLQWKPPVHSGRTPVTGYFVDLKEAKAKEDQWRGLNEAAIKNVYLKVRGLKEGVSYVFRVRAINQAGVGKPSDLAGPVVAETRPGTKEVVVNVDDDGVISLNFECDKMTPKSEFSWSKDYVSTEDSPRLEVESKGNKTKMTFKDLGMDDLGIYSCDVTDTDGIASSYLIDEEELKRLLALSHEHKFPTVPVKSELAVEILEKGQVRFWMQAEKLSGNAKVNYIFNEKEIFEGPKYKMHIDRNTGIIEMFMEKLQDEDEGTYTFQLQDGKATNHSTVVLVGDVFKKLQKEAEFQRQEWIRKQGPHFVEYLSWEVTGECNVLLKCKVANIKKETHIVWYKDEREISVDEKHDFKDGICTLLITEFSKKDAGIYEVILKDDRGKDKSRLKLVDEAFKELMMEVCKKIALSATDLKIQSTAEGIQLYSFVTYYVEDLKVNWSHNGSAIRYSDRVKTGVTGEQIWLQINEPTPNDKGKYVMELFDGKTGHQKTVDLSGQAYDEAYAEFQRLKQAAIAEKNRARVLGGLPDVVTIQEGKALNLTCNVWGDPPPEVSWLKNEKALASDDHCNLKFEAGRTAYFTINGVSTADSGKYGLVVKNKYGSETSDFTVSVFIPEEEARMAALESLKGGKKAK
Sequence of UniProt Q8TDX7 (Q8TDX7 whole entry, looked up): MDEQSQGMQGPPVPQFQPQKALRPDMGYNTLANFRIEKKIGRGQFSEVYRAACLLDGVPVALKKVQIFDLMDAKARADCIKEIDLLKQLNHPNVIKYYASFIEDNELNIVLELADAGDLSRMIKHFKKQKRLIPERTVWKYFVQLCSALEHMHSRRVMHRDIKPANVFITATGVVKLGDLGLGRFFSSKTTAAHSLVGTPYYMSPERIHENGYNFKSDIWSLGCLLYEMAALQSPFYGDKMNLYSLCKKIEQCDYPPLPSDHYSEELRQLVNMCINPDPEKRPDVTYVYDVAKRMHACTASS

Each target was assayed with CNC(=O)c1ccc(Nc2ncc(C(F)(F)F)c(NCc3nccnc3N(C)S(C)(=O)=O)n2)cc1 [defactinib] (assay: log2 fold change, soluble protein after heating vs DMSO (PISA); higher = thermal stabilisation; K562 lysate, 10 uM; active = over 0.2 and 3.5 SD of the protein, either way, in both replicates (recomputed)).
Outline: (§1)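 Following dounce homogenisation of K562 pellets in PBS pH 7.4 with 1 mM MgCl2, crude extract at 1 mg/mL protein was incubated for 30 min with 10 μM compound. Aliquots were then heated for 3 min over 48°C-58°C and pooled, NP-40 was added to 0.5% at 4°C, and soluble protein was recovered as the supernatant at 21,000xg for 90 min. Channel-sum-equalised TMTpro 16plex LC-MS/MS quantified this protein. Each value, from duplicates, is a log-two fold change in thermal stability relative to solvent controls.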
Target NAA30 (UniProt Q147X3) has a log2 fold change of 0.002. Target NUDT5 (UniProt Q9UKK9) has a log2 fold change of 0.072. Target NOSIP (UniProt Q9Y314) has a log2 fold change of 0.05. For MTFP1 (UniProt Q9UDX5), the log2 fold change was 0.145. Target NFATC1 (UniProt O95644) has a log2 fold change of -0.012. Work on MYOM1 (UniProt P52179) yielded a log2 fold change of 0.194. MTCH2 (UniProt Q9Y6C9) gave a log2 fold change of -0.003. PAK1 (UniProt Q13153) gave a log2 fold change of -0.006. NFATC2 (UniProt Q13469) showed a log2 fold change of -0.028. For NOC2L (UniProt Q9Y3T9), the log2 fold change was 0.121. NEK7 (UniProt Q8TDX7) showed a log2 fold change of 0.007.

What follows are targets tested with CNc1nc(-c2ccc3c(N)n[nH]c3c2)cc(N2C[C@@H](C(=O)NC3CCCCC3)CC[C@H]2C)n1 in the same assay as above.
Outline: as §1
ORC2 (UniProt Q13416) was tested, and the log2 fold change was -0.008. In the case of NIPSNAP3A (UniProt Q9UFN0), the log2 fold change is reported as 0.025. For N6AMT1 (UniProt Q9Y5N5), the log2 fold change was 0.021. Work on OTUD7B (UniProt Q6GQQ9) yielded a log2 fold change of -0.011. MSH2 (UniProt P43246) gave a log2 fold change of 0.007. Work on MRPL53 (UniProt Q96EL3) yielded a log2 fold change of -0.048. NFKBIE (UniProt O00221) gave a log2 fold change of 0.013. With NCAPH2 (UniProt Q6IBW4) the log2 fold change was -0.084. Target MRPS18A isoform 2 (UniProt Q9NVS2) has a log2 fold change of 0.106. In the case of NOB1 (UniProt Q9ULX3), the log2 fold change is reported as -0.011. Work on NCAPG2 (UniProt Q86XI2) yielded a log2 fold change of 0.04. For NUMB (UniProt P49757), the log2 fold change was 0.026. OARD1 (UniProt Q9Y530) gave a log2 fold change of -0.11.
